From the supplement of paper PMC10849652
Targets with a hit are over-represented here; the source holds about 8,800 in all. About 0.5% of all pairs of compound and target were hits.

Tests used:
Experiment in all cases: log2 fold change, soluble protein after heating vs DMSO (PISA); higher = thermal stabilisation; K562 lysate, 10 uM; active = over 0.2 and 3.5 SD of the protein, either way, in both replicates (recomputed)
ibrutinib = compound: C=CC(=O)N1CCC[C@@H](n2nc(-c3ccc(Oc4ccccc4)cc3)c3c(N)ncnc32)C1 [ibrutinib]
Method in brief: (§1)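 Values give the log-two fold change in thermal stability against solvent controls, from duplicates. Crude K562 extract at 1 mg/mL protein, made by dounce homogenisation in PBS pH 7.4 with 1 mM MgCl2, was treated with 10 μM compound for 30 min. After 3 min heating across 48°C-58°C, aliquots were pooled, adjusted to 0.5% NP-40 at 4°C and centrifuged at 21,000xg for 90 min. The supernatant was measured by TMTpro 16plex LC-MS/MS with channel sums equalised.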

[1] = compound: CC(=O)c1cnc2ccc(-c3cc(Cl)c(O)c(Cl)c3)nc2c1N[C@H]1CC[C@H](CN(C)C)CC1
Method in brief: as §1

ralimetinib = compound: CC(C)(C)Cn1c(N)nc2ccc(-c3[nH]c(C(C)(C)C)nc3-c3ccc(F)cc3)nc21 [ralimetinib]
Method in brief: as §1

[2] = compound: CC(C)(O)CC(=O)NCCn1ccc2ncnc(Nc3ccc(Oc4cccc(C(F)(F)F)c4)c(Cl)c3)c21
Method in brief: as §1

[3] = compound: CC(C)C1=C2N=C(C=C(N2N=C1)NCC3=CC=CC=C3)NCCCCCCN
Method in brief: as §1

[4] = compound: CC1=C(C(CC(=O)N1)C2=CC=C(C=C2)C(F)(F)F)C(=O)NC3=C(C=C4C(=C3)C=NN4)F
Method in brief: as §1

[5] = compound: CC1=C(C2=C(C=C1)C(=O)C3=CC=CC=C3N2CCCN)C
Method in brief: as §1

[6] = compound: CC1=C(C=C(C=C1)NC(=O)C2=CC(=CC=C2)C(C)(C)C#N)NC3=CC4=C(C=C3)N=CN(C4=O)C
Method in brief: as §1

[7] = compound: CC1=C(C=C(C=C1)NC(=O)C2=CC(=CC=C2)N(C)C)NC(=O)C3=CC=C(C=C3)O
Method in brief: as §1

[8] = compound: CC1=CC=C(C=C1)SC2=C3C=C(SC3=CN=C2)C(=O)N
Method in brief: as §1

vemurafenib = compound: CCCS(=O)(=O)Nc1ccc(F)c(C(=O)c2c[nH]c3ncc(-c4ccc(Cl)cc4)cc23)c1F [vemurafenib]
Method in brief: as §1

[9] = compound: CCCS(=O)(=O)Nc1ccc(F)c(C(=O)c2c[nH]c3ncc(Cl)cc23)c1F
Method in brief: as §1

barasertib = compound: CCN(CCCOc1ccc2c(Nc3cc(CC(=O)Nc4cccc(F)c4)[nH]n3)ncnc2c1)CCOP(=O)(O)O [barasertib]
Method in brief: as §1

[10] = compound: CC[C@@H]1C(=O)N(C)c2cnc(Nc3ccc(C(=O)NC4CCN(C)CC4)cc3OC)nc2N1C1CCCC1
Method in brief: as §1

volasertib = compound: CC[C@@H]1C(=O)N(C)c2cnc(Nc3ccc(C(=O)N[C@H]4CC[C@H](N5CCN(CC6CC6)CC5)CC4)cc3OC)nc2N1C(C)C [volasertib]
Method in brief: as §1

[11] = compound: CCn1c(C(=O)N(C2CC2)C2CC2)cc2c3c(ncn3C)c(Nc3cc(C)n(C)n3)nc21
Method in brief: as §1

[12] = compound: CCn1cc(-c2ccnc3[nH]c(-c4cccc(CN(C)C)c4)cc23)c(-c2ccc(NC(=O)N(C)C)cc2)n1
Method in brief: as §1

[13] = compound: CN1CCC(CNc2ccc3ncc(-c4cccc(OC(F)(F)F)c4)n3n2)CC1
Method in brief: as §1

saracatinib = compound: CN1CCN(CCOc2cc(OC3CCOCC3)c3c(Nc4c(Cl)ccc5c4OCO5)ncnc3c2)CC1 [saracatinib]
Method in brief: as §1

sotrastaurin = compound: CN1CCN(c2nc(C3=C(c4c[nH]c5ccccc45)C(=O)NC3=O)c3ccccc3n2)CC1 [sotrastaurin]
Method in brief: as §1

Measured: log2 fold change

RBBP8 isoform 2 (UniProt Q99708)
inactive: ibrutinib -0.204 | [1] 0.005 | ralimetinib -0.086 | [2] 0.011 | [3] -0.006 | [4] 0.003 | [5] -0.018 | [6] -0.066 | [7] -0.006 | [8] -0.143 | vemurafenib 0.002 | [9] 0.182 | barasertib -0.013 | [10] 0.079 | volasertib -0.019 | [11] -0.065 | [12] 0.065 | [13] -0.021 | saracatinib 0.018 | sotrastaurin -0.017

RAF1 isoform 2 (UniProt P04049)
UniProt P04049, sequence (P04049 whole entry, looked up): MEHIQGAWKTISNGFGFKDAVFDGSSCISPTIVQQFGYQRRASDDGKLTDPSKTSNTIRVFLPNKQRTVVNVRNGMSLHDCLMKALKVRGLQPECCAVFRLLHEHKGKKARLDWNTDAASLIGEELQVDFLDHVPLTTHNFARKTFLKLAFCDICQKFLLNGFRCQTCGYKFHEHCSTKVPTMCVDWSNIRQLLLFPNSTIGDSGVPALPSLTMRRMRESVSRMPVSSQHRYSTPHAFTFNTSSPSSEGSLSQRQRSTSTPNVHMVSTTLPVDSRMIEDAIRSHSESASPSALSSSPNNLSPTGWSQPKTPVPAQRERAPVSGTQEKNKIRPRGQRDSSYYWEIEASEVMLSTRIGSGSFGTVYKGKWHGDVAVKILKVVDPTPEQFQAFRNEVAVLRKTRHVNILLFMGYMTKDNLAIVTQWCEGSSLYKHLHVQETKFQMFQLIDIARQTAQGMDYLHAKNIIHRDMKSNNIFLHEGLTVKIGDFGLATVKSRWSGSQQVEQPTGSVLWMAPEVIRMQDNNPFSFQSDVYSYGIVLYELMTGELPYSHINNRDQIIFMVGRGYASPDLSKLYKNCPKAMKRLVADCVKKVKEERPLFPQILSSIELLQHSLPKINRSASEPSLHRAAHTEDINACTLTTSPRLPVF
inactive: ibrutinib -0.046 | [1] 0.047 | ralimetinib 0.054 | [2] 0.004 | [3] 0.065 | [4] 0.092 | [5] -0.055 | [7] 0 | [8] 0.027 | [9] -0.142 | barasertib 0.068 | [10] -0.159 | volasertib -0.083 | [11] -0.029 | [12] -0.028 | [13] -0.037 | saracatinib -0.014 | sotrastaurin -0.041
active: [6] 0.359 | vemurafenib 0.739

RCC1 isoform 2 (UniProt P18754)
UniProt P18754, sequence (P18754 whole entry, looked up): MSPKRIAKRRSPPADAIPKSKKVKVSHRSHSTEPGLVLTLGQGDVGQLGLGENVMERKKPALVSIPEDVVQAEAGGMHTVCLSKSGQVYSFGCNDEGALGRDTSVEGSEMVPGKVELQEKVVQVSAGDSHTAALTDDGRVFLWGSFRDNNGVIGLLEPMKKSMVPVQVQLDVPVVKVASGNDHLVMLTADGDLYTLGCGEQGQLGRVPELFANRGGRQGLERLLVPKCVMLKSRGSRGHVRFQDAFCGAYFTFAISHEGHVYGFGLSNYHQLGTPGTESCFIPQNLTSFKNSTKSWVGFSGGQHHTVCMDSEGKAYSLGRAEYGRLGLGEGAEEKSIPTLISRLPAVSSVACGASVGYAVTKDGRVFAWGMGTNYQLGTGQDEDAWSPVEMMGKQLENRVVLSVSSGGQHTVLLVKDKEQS
inactive: ibrutinib -0.008 | [1] 0.012 | ralimetinib 0.041 | [2] 0.019 | [3] 0.015 | [4] -0.048 | [5] -0.037 | [6] -0.01 | [7] 0.036 | [8] 0.01 | vemurafenib 0.049 | [9] 0.018 | barasertib -0.008 | [10] -0.114 | volasertib -0.066 | [11] 0.027 | [12] -0.105 | [13] -0.046 | saracatinib -0.021 | sotrastaurin 0.001

RAB1B (UniProt Q9H0U4)
UniProt Q9H0U4, sequence (Q9H0U4 whole entry, looked up): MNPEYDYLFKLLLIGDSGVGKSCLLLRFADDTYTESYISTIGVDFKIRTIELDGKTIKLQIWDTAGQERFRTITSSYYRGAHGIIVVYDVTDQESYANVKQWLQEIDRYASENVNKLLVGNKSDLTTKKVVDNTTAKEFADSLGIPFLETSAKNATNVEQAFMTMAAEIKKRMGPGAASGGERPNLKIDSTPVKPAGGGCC
inactive: ibrutinib -0.011 | [1] -0.01 | ralimetinib -0.014 | [2] -0.012 | [3] -0.006 | [4] 0.02 | [5] -0.014 | [6] -0.036 | [7] -0.011 | [8] -0.006 | vemurafenib -0.003 | [9] 0.012 | barasertib 0.073 | [10] 0.019 | volasertib 0.006 | [11] -0.016 | [13] 0.171 | saracatinib 0.021 | sotrastaurin 0.017
active: [12] -0.444

SCO2 (UniProt O43819)
UniProt O43819, sequence (O43819 whole entry, looked up): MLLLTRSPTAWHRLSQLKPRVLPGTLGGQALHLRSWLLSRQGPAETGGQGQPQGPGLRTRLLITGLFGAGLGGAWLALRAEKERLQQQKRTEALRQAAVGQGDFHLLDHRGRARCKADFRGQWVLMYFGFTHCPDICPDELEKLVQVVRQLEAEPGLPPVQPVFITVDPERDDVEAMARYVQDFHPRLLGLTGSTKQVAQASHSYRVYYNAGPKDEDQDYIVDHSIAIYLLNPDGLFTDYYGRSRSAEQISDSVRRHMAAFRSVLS
inactive: ibrutinib -0.021 | [1] -0.065 | ralimetinib -0.02 | [2] -0.142 | [3] 0 | [4] -0.258 | [5] -0.009 | [6] 0.017 | [7] 0.01 | [8] -0.117 | vemurafenib -0.064 | [9] 0.054 | barasertib 0.019 | [10] -0.075 | volasertib -0.028 | [11] -0.087 | [12] -0.235 | [13] 0.076 | saracatinib -0.046 | sotrastaurin 0.003

SDHA (UniProt P31040)
inactive: ibrutinib -0.015 | [1] 0 | ralimetinib 0.043 | [2] 0.049 | [3] -0.01 | [4] 0.004 | [5] 0.008 | [6] 0.014 | [7] -0.015 | [8] 0.002 | vemurafenib 0.042 | [9] 0.018 | barasertib -0.032 | [10] -0.004 | volasertib 0.002 | [11] -0.003 | [12] -0.022 | [13] 0.02 | saracatinib -0.02 | sotrastaurin 0.005

RAC2 (UniProt P15153)
inactive: ibrutinib 0.094 | [1] -0.04 | ralimetinib 0.07 | [2] -0.027 | [3] 0.047 | [4] -0.005 | [5] 0.017 | [6] -0.022 | [7] 0.045 | [8] -0.014 | vemurafenib 0.028 | [9] 0.034 | barasertib 0.054 | [10] 0.049 | volasertib -0.071 | [11] -0.001 | [12] -0.011 | [13] 0.008 | saracatinib 0.045 | sotrastaurin -0.058

RNF40 (UniProt O75150)
UniProt O75150, sequence (O75150 whole entry, looked up): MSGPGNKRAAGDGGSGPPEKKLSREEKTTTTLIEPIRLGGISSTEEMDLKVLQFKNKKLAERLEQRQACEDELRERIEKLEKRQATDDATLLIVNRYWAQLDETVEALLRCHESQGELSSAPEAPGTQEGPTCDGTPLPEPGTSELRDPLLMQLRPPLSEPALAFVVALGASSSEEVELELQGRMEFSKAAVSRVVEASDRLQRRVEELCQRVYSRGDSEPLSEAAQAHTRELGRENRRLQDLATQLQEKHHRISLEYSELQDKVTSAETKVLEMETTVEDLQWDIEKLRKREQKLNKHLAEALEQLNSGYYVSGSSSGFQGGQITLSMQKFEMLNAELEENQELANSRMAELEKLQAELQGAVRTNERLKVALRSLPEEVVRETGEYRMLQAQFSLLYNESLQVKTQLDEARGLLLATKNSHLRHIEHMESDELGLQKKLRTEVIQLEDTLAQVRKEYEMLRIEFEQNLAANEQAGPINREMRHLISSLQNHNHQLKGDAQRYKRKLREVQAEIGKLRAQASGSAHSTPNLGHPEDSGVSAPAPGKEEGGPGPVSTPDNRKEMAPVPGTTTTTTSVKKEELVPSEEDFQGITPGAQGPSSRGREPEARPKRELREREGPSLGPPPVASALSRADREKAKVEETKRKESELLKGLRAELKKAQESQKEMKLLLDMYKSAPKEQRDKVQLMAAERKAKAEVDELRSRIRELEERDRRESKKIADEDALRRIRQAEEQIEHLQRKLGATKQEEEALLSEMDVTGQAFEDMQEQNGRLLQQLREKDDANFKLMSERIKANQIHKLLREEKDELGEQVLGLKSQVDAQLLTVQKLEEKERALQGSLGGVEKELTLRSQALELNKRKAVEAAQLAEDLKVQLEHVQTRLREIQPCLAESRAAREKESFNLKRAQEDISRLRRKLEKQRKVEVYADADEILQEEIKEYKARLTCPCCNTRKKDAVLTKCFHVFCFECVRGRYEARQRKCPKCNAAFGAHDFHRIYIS
inactive: ibrutinib 0.048 | [1] -0.014 | ralimetinib 0.033 | [2] -0.015 | [3] -0.023 | [4] 0.007 | [5] -0.01 | [6] -0.001 | [7] -0.006 | [8] 0.004 | vemurafenib 0.001 | [9] 0.008 | barasertib 0.043 | [10] -0.005 | volasertib -0.047 | [11] 0.002 | [12] 0.011 | [13] -0.033 | saracatinib 0.033 | sotrastaurin -0.012

RPL37A (UniProt P61513)
active: [12] 0.371
inactive: ibrutinib -0.005 | [1] 0.002 | ralimetinib -0.041 | [2] 0.03 | [3] -0.009 | [4] -0.021 | [5] -0.032 | [6] 0.038 | [7] 0.004 | [8] 0.051 | vemurafenib 0.003 | [9] -0.002 | barasertib -0.013 | [10] -0.01 | volasertib -0.015 | [11] -0.044 | [13] -0.158 | saracatinib -0.035 | sotrastaurin -0.138

RAB3IL1 (UniProt Q8TBN0)
UniProt Q8TBN0, sequence (Q8TBN0 whole entry, looked up): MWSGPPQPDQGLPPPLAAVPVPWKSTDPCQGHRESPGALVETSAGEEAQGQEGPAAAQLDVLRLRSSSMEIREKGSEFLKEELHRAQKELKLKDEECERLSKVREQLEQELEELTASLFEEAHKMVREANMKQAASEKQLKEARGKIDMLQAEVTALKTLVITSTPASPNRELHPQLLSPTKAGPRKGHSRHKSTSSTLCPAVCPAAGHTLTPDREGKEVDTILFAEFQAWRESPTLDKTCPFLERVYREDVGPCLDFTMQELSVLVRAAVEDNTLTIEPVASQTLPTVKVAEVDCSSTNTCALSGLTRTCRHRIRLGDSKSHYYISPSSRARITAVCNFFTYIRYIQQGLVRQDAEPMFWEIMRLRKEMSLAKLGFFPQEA
inactive: ibrutinib 0.03 | [1] -0.035 | ralimetinib 0.021 | [2] -0.022 | [3] 0.004 | [4] 0.116 | [5] -0.006 | [6] 0.02 | [7] -0.024 | [8] 0.003 | vemurafenib -0.018 | [9] 0.017 | barasertib 0.054 | [10] 0.022 | volasertib -0.008 | [11] 0.054 | [12] 0.025 | [13] -0.016 | saracatinib 0.033 | sotrastaurin -0.024

RNASEH2B (UniProt Q5TBB1)
UniProt Q5TBB1, sequence (Q5TBB1 whole entry, looked up): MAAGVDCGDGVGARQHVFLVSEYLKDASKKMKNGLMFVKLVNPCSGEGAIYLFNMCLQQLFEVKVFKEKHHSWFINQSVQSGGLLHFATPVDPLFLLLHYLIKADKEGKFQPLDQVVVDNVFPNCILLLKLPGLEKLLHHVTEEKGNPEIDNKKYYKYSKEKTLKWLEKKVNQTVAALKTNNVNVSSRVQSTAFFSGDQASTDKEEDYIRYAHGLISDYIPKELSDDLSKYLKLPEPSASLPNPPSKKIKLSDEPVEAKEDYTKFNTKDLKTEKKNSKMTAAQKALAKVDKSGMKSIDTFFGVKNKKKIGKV
inactive: ibrutinib -0.001 | [1] -0.032 | ralimetinib 0.026 | [2] 0 | [3] 0.031 | [4] -0.025 | [5] 0.024 | [6] 0.005 | [7] 0.025 | [8] 0.009 | vemurafenib -0.008 | [9] 0.034 | barasertib -0.035 | [10] -0.056 | volasertib -0.044 | [11] -0.001 | [12] 0.026 | [13] -0.101 | saracatinib -0.022 | sotrastaurin 0.062

REEP5 (UniProt Q00765)
UniProt Q00765, sequence (Q00765 whole entry, looked up): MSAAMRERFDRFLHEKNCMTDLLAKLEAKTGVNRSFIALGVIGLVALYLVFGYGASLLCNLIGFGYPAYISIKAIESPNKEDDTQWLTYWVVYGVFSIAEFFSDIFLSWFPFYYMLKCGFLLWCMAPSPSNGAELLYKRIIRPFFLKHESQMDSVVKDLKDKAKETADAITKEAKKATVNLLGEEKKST
inactive: ibrutinib 0.043 | [1] 0.004 | ralimetinib -0.014 | [2] -0.01 | [3] -0.037 | [4] 0.017 | [5] -0.039 | [6] 0.004 | [7] -0.016 | [8] -0.042 | vemurafenib -0.008 | [9] -0.006 | barasertib -0.008 | [10] 0.073 | volasertib 0.023 | [11] 0.027 | [12] -0.051 | [13] 0.026 | saracatinib 0.017 | sotrastaurin -0.02

RPL36AL (UniProt Q969Q0)
inactive: ibrutinib -0.038 | [1] 0.004 | ralimetinib -0.018 | [2] 0.088 | [3] -0.004 | [4] -0.001 | [5] 0.068 | [6] -0.038 | [7] 0.013 | [8] 0.052 | vemurafenib -0.039 | [9] 0.012 | barasertib -0.009 | [10] -0.04 | volasertib -0.013 | [11] 0.076 | [12] -0.076 | [13] -0.004 | saracatinib -0.091 | sotrastaurin -0.032

RABGGTB (UniProt P53611)
UniProt P53611, sequence (P53611 whole entry, looked up): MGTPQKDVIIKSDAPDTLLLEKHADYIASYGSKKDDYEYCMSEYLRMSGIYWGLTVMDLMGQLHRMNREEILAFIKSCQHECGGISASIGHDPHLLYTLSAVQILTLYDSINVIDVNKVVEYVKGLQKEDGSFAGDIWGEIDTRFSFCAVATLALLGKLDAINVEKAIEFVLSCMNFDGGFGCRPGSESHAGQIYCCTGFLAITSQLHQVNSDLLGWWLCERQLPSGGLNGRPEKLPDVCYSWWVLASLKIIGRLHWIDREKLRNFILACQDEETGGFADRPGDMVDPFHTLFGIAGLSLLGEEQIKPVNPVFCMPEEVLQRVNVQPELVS
inactive: ibrutinib -0.017 | [1] -0.042 | ralimetinib 0.018 | [2] -0.052 | [3] 0.015 | [4] -0.002 | [5] -0.006 | [6] -0.013 | [7] 0.048 | [8] 0.013 | vemurafenib -0.022 | [9] 0.058 | barasertib 0.096 | [10] -0.034 | volasertib 0.008 | [11] -0.031 | [12] 0.151 | [13] -0.033 | saracatinib -0.017 | sotrastaurin 0.037

RDX (UniProt P35241)
UniProt P35241, sequence (P35241 whole entry, looked up): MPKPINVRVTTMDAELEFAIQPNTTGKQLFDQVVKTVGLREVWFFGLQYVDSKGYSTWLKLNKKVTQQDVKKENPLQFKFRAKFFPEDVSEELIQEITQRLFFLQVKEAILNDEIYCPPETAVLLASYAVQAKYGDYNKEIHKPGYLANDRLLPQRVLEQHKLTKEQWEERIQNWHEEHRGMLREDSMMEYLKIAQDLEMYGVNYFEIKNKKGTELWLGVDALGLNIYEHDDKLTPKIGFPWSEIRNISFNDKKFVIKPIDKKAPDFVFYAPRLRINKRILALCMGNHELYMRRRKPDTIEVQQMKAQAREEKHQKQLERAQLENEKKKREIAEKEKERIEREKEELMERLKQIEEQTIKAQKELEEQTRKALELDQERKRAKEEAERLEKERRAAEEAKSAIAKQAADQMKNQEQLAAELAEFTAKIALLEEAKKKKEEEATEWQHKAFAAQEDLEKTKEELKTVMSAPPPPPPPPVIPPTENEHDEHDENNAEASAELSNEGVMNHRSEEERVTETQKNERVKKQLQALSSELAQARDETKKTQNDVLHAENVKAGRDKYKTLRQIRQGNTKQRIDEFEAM
inactive: ibrutinib -0.051 | [1] 0 | ralimetinib -0.003 | [2] 0.002 | [3] 0.012 | [4] -0.016 | [5] -0.011 | [6] -0.021 | [7] -0.002 | [8] -0.004 | vemurafenib 0 | [9] -0.008 | barasertib 0.003 | [10] 0.016 | volasertib 0.017 | [11] -0.018 | [13] -0.109 | saracatinib -0.018 | sotrastaurin -0.013
active: [12] 0.712

RPL27 (UniProt P61353)
active: [12] 0.572
inactive: ibrutinib 0.037 | [1] -0.014 | ralimetinib -0.025 | [2] -0.018 | [3] -0.01 | [4] -0.067 | [5] -0.051 | [6] 0 | [7] -0.01 | [8] 0.014 | vemurafenib -0.022 | [9] -0.002 | barasertib 0.011 | [10] -0.001 | volasertib -0.008 | [11] -0.001 | [13] -0.079 | saracatinib 0.019 | sotrastaurin -0.015
